# Screening results (PubChem)
# An excerpt weighted towards active compounds, which were near 21% of everything screened.
# IL1B secr inh = qHTS for Inhibitors of Inflammasome Signaling: IL-1-beta AlphaLISA Primary Screen. THP-1 LPS/ATP IL-1B secretion, AlphaLISA, 16 h; stronger effect = lower value. actives 4.7% (n = 360,000). activity change, % at 57.5 µM; in the data active = activity change below about -50%; inconclusive = mostly about -30% to -49%
#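 Secreted IL-1B measured by AlphaLISA bead assay after 16 h compound exposure of THP-1 cells; compounds (final up to 57.5 uM) added 1 h before LPS (250 ng/mL) and ATP (1.25 mM) stimulation; lower signal means less secretion.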
# ELG1 DNA repair = qHTS screen for small molecules that inhibit ELG1-dependent DNA repair in human embryonic kidney (HEK293T) cells expressing luciferase-tagged ELG1; HEK293T ELG1-luciferase reporter, luminescence, 16 h; DNA damage induced by 5-fluorouridine; Potency, µM (top dose mostly 46.1 µM), usual class: inhibitors; actives 2.3% (n = 330,000); AID 504467, 2011; note: nearly all actives have a fitted effect of over 55% in size
#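 Cells (2,000 per well) received 5-fluorouridine plus test compound or DMSO and were incubated 16 hr at 37 °C, 5% CO2. Luciferase activity was read by luminescence 30 min after ONE-Glo addition; signal suppression marked inhibition of damage-induced ELG1 function.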
# RORgamma inh = qHTS for inhibitors of ROR gamma transcriptional activity; Drosophila S2 Gal4-RORgamma UAS-luciferase reporter, 20 h; AID 2551, 2010; Potency, µM (titrated, usually from 53.6 µM), actives largely listed as inhibitors; actives 5.4% (n = 310,000); note: nearly all actives have a fitted effect of over 60% in size
# Target sequence (P51450 whole entry, looked up, the tested form may be a part): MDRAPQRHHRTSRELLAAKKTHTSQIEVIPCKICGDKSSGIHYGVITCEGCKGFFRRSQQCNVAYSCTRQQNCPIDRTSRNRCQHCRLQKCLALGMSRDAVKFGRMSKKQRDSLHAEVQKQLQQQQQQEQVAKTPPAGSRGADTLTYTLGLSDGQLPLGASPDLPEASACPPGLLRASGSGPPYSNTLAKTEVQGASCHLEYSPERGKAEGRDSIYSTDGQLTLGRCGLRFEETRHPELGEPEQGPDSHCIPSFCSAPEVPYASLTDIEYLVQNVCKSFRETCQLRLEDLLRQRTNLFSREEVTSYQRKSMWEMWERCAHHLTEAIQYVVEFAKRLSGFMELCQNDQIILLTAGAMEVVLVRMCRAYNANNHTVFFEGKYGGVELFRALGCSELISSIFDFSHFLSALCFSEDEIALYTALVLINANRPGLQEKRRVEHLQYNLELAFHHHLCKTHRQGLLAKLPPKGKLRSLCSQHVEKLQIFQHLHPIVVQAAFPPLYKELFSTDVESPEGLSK
#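 Drosophila S2 cells stably expressing Gal4-DBD/mouse RORγ fusion under metallothionein promoter plus UAS-luciferase; compound 1 h, then 700 uM CuSO4 induction for 20 h at ambient temperature; inhibition read as reduced luminescence.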
# TDP1 cell noCPT = qHTS for Inhibitors of human tyrosyl-DNA phosphodiesterase 1 (TDP1): qHTS in cells in absence of CPT. DT40 Tdp1-/- hTDP1 cells, no CPT, ATP luminescence, 48 h. Potency, µM (highest dose often 46.2 µM), usual class: inhibitors. actives 15% (n = 420,000); note: nearly all actives have a fitted effect of over 55% in size
#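 Compound effects on proliferation are scored in DT40 Tdp1-/-;hTDP1 cells in the absence of CPT. ATP levels (CellTiter-Glo luminescence) are recorded after a ≥48 hr, 37 °C incubation.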
# TDP1 cell CPT = qHTS for Inhibitors of human tyrosyl-DNA phosphodiesterase 1 (TDP1): qHTS in cells in presence of CPT. chicken DT40 Tdp1-/-;hTDP1 cells + 20 nM CPT, ATP luminescence, 48 h. Potency, µM (series often up to 46.2 µM), actives largely listed as inhibitors. actives 12% (n = 420,000). AID 686979, 2013; note: nearly all actives have a fitted effect of over 55% in size
#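 Chicken DT40 Tdp1-/- cells complemented with human TDP1, 400 cells/well, exposed to compounds plus 20 nM camptothecin for at least 48 h at 37 C; viability read as ATP content by CellTiter-Glo luminescence.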
# VP16 counter = VP16 counterscreen qHTS for inhibitors of ROR gamma transcriptional activity | Potency, µM (top dose mostly 53.6 µM), usual class: inhibitors | Drosophila S2 Gal4-VP16 UAS-luciferase, luminescence, 20 h | actives 3.5% (n = 310,000);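 note: Gal4-VP16 expression switched on by copper sulfate through the metallothionein promoter; nearly all actives have a fitted effect of over 50% in size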
# A number is an active result; 0 = inactive; ? = inconclusive; - = no result given; [ ] = another dose, or the depositor's remark. Unless noted, calls come from the whole dose curve; as a rule, active = well fitted curve in the direction sought with a large enough effect; inconclusive = small, poorly fitted or top-dose-only effect, or another doubt; inactive = no such curve, though single readings can be large; an effect the other way counts as inactive or inconclusive.
SMILES,IL1B secr inh,ELG1 DNA repair,RORgamma inh,TDP1 cell noCPT,TDP1 cell CPT,VP16 counter
O=C(NC1CCc2ccccc21)c1cc(COc2cncc(Cl)c2)on1 (centres undefined),-62,0,0,?,9.2µM,?
Cc1ccc(Cl)cc1N1CCN(S(=O)(=O)c2ccc(-c3cnc(C4CC4)o3)cc2)CC1,-,-,-,13µM,?,-
O=C(CCCN1C(=O)/C(=C/c2ccc(F)cc2)SC1=S)NC1CCS(=O)(=O)C1 (centres undefined),0,0,4µM,?,18µM,18µM
Cc1ccc2c(c1)nnn2C1CCN(CC(=O)N2CCN(c3ccc(F)cc3)CC2)CC1,0,?,0,25.9µM,16.4µM,0
O=C(NCc1ccc(F)cc1)c1cc(C2CCCCN2S(=O)(=O)c2cccs2)on1 (centres undefined),0,-,-,?,0,-
CCOc1ccc(C2c3c(oc4ccccc4c3=O)C(=O)N2Cc2ccc3c(c2)OCO3)cc1 (centres undefined),-,-,-,0,0,-
CCn1cc(C(=O)N2CCN(C(=O)c3ccco3)CC2)c2cc(OC)c(OC)cc2c1=O,0,0,0,0,0,0
Cc1ccc(C)c(N2CCN(CC(=O)Nc3ccc([N+](=O)[O-])cc3C(=O)Nc3ccccc3F)CC2)c1,0,?,0,?,?,0
CCCCOC(=O)C1=C(C)NC(=O)NC1c1ccc2c(c1)OCO2 (centres undefined),0,-,-,?,?,-
CCOC(=O)C1CCCN(C(=O)c2ccc3ccccc3c2)CC1 (centres undefined),0,-,-,?,?,-
COc1cccc(C(=O)NCC(c2ccc3c(c2)OCO3)N2CCOCC2)c1 (centres undefined),-,-,-,0,0,-
Cc1cc2nc(-c3ccco3)c(CC(C)(C)C)n2c(C)c1Br,0,-,-,23µM,23µM,-
CC(C)(C)c1ccc(C(=O)NCC(c2cccs2)S(=O)(=O)c2ccc(F)cc2)cc1 (centres undefined),-,-,-,20.6µM,18.4µM,-
Nc1nonc1-n1nnc(C(=O)N/N=C/c2cccs2)c1-c1ccc2c(c1)OCO2,0,0,7.9µM,0,?,10µM
O=C(NC1CC1)c1cccc(NC(=O)C2CCN(S(=O)(=O)c3cccc(C(F)(F)F)c3)CC2)c1,0,-,-,?,?,-
CCCCOc1ccc(C(=O)Nc2ccc(N3CCN(C(=O)C(C)C)CC3)cc2)cc1,0,?,0,7.3µM,8.2µM,0
CC1CCC(C(=O)O)NC1c1cccc(N2CCCC2=O)c1 (centres undefined),-,-,0[10 µM],-,-,0[10 µM]
O=C(c1cc2nc(-c3ccco3)cc(C(F)(F)F)n2n1)N1CCN(c2ccccc2)CC1,0,?,?,?,?,0
COc1cc(=O)n2c(c1C(=O)NCc1nonc1C)CCN(C(=O)c1cccc(C)c1C)CC2,-,-,-,0,0,-
c1ccc(-c2nnc(-c3ccccn3)s2)nc1,0,?,1.8µM,?,0,0
Nc1c(C(=O)OCC(=O)Nc2cccc([N+](=O)[O-])c2)[nH]c(=O)[nH]c1=O,0,0,-,0,0,-
CCn1c(CSCc2ccc(F)cc2)nnc1SCC(=O)N1CCN(c2ccccc2)CC1,?,13µM,0,23µM,?,0
CC1CC(NC(=O)C2(C)CC2(Cl)Cl)CC(C)(C)C1 (centres undefined),0,0,0,0,?,0
CC1CCN(S(=O)(=O)c2ccc(Cl)cc2)CC1,0,0,0,0,0,0
COc1ccc(O)c(C(=O)c2cc(C#N)c(=O)n(Cc3ccccc3)c2)c1,0,0,?,?,?,0[10 µM]
O=C(OC1CCc2ccccc2C1=O)c1ccccc1O (centres undefined),0,0,?,16µM,23µM,0
CCc1cccc2c(C(=O)COC(=O)[C@@H]3CC(O)CN3S(=O)(=O)c3ccccc3[N+](=O)[O-])c[nH]c12 (some centres undefined),-76.4,?,-,20.6µM,23.1µM,-
COc1ccc(/C=C/C(=O)NC(=S)N2CCOCC2)cc1,0,?,3.98µM,0,0,?
CCn1c2ccccc2c2cc(NC(=O)COc3ccccc3OC)ccc21,0,?,?,3.7µM,5.2µM,0
